Bioassay records: PubChem, National Center for Advancing Translational Sciences (NCATS)
An excerpt weighted towards active compounds, which were near 12% of everything screened.
Sfp inh: inhibitors of Bacillus subtilis Sfp phosphopantetheinyl transferase | Q9F4F7 | Biochemical Sfp PPTase activity, qHTS | Potency, µM, for the others: largest response in the series, negative = inhibition, usual class: inhibitors | actives 3.5% (n = 310,000) | AID 1490;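 also: the enzyme is Sfp with the accession as filed and its product quenches rhodamine fluorescence; 0% = enzyme reaction without inhibitor and -100% = no enzyme wells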
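After 15 min at room temperature with compound, 15 nM Sfp received 5 uM rhodamine-CoA plus 12.5 uM BHQ-2-ybbR (50 mM Hepes pH 7.6, 10 mM MgCl2). Rate came from the fluorescence difference over 30 min, ex 525/em 598 nm.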
Gal4-VP16 FLuc: inhibits Gal4-VP16 luciferase reporter, ROR gamma counter-screen; AID 2546; actives 3.5% (n = 310,000); Potency, µM (doses to about 53.6 µM), without a hit: top-dose activity, negative = inhibition, actives largely listed as inhibitors; Drosophila S2 Gal4-VP16 UAS-luciferase, luminescence, 20 h;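 also: Gal4-VP16 expression switched on by copper sulfate through the metallothionein promoter; nearly all actives have a fitted effect of over 50% in size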
RORgamma inh: ROR gamma (mouse) transcription inhibition | AID 2551 | Drosophila S2 Gal4-RORgamma UAS-luciferase reporter, 20 h | actives 5.4% (n = 310,000) | P51450 | Potency, µM (doses to about 53.6 µM), inactives show at the top dose activity change, negative = inhibition, actives largely listed as inhibitors; also: nearly all actives have a fitted effect of over 60% in size
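Using a luciferase readout, inhibitors were identified by reduced reporter activity in Drosophila cells coexpressing a copper-inducible Gal4–ROR gamma fusion and UAS-driven Photinus luciferase, incubated 20 hr after 700 uM copper sulfate.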
PLK1 PBD inh: inhibitors of human PLK1 polo-box domain binding | Potency, µM, for the others: max response, negative = inhibition, hits mostly inhibitors | Plk1 PBD binding of FITC phosphopeptide, fluorescence polarization | P53350 | AID 720504 | actives 2.8% (n = 360,000); also: series mostly up to about 57 µM; nearly all actives have a fitted effect of over 65% in size
Target sequence (P53350 whole entry, looked up, the tested form may be a part): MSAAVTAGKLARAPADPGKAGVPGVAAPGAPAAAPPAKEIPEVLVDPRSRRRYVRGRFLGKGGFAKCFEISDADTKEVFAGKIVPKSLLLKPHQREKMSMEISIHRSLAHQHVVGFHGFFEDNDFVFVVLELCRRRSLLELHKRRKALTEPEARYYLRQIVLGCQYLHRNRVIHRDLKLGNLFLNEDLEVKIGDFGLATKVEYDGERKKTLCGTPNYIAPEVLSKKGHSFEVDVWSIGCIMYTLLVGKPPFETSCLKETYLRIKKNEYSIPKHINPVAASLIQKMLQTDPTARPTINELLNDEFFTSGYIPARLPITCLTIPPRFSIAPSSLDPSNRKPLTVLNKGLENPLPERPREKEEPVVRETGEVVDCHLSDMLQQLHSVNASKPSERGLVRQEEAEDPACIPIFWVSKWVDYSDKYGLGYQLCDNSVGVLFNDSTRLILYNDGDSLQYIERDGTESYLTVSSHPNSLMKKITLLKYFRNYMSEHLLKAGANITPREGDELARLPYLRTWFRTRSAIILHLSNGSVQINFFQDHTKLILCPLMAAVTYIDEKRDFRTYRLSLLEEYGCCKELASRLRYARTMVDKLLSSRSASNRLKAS
ALDH1A1 block: inhibitors of human aldehyde dehydrogenase 1A1 | actives 7.3% (n = 220,000) | Potency, µM (highest dose often 75.3 µM), without a hit: at the highest dose activity, negative = inhibition, actives largely listed as inhibitors | P00352 | Purified ALDH1A1, NADH fluorescence, propionaldehyde substrate | AID 1030; active = well fitted inhibition curve with a large enough effect, not every such curve was filed as active; inconclusive = small, poorly fitted or top-dose-only effect, or another doubt; inactive = no such curve, though single readings can be large or run the other way;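 also: plate controls were no enzyme wells and a reference inhibitor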
* marks the source's active call; other numbers are inactive results; ? = inconclusive; · = no result given; [ ] = remark or other dose. Unless noted, calls follow the shape of the dose curve; as a rule, active = well fitted curve in the direction sought with a large enough effect; inconclusive = small, poorly fitted or top-dose-only effect, or another doubt; inactive = no such curve, though single readings can be large; an effect the other way counts as inactive or inconclusive. Unless noted, % is scaled to controls: 0 for no effect and ±100 for the full control effect; potency is read from the fitted curve at half-maximal effect.

SMILES | Sfp inh | Gal4-VP16 FLuc | RORgamma inh | PLK1 PBD inh | ALDH1A1 block
COc1ccccc1-c1c(-c2ccc(OCC(=O)NN)cc2O)n[nH]c1C(F)(F)F | 2.0% | 11.2µM* | -25.5% | 0.1% | ?
CN1CCN(/C=N/c2sc3c(c2C#N)CCCCC3)CC1 | -1.5% | 14.2% | 41.2% | -9.0% | 10µM*
CC(C)(CO)[C@@H](O)C(=O)NCCCO | 8.9% | -8.1% | 18.7% | · | 1.8%
O=C(O)Cn1c(-c2ccccc2)nc2ccccc21 | 21.6% | -0.4% | -8.7% | 26.7µM* | -6.5%
Cc1cccc(CC(=O)N2CCN(C(=O)c3ccco3)CC2)c1 | 26.5% | · | · | 1.6% | ·
CC1CCC(NC(=O)CCCn2sc3ccccc3c2=O)CC1 (stereo not drawn) | 3.6% | ? | 26.8% | 26.7µM* | ·
COc1ccc(C(=O)N2CCC3(CCCN(Cc4ccncc4)C3)CC2)cc1 | 16.6% | -6.0% | -6.1% | · | -5.0%
COc1ccc(CCC(=O)N2CCCSC2=Nc2ccc(C(C)=O)cc2)cc1 | -1.0% | -16.3% | ? | -6.5% | 6.3%
O=C(NCc1ccco1)C(c1ccco1)N(Cc1cccs1)C(=O)Cn1nnc2ccccc21 (stereo not drawn) | -21.5% | -26.2% | -12.9% | -9.4% | 14.1µM*
O=C(O)COc1ccccc1C(Nc1cccnc1)c1cc(Cl)c2cccnc2c1O (stereo not drawn) | 22.4µM* | -8.2% | 11.8% | 1.19µM* | -3.5%
O=C(COc1ccc(Cl)cc1Cl)Nc1cccnc1 | 0.5% | -1.4%[10 µM] | 13.4% | -7.4% | 6.8%
CC(=O)Nc1ccc(SCC(=O)N2CCN(S(=O)(=O)c3ccccc3)CC2)cc1 | 8.2% | 1.3% | 3.4% | -16.4% | ·
O=S(=O)(Nn1cnnc1)c1ccccc1Cl | 3.0% | 17.9%[0.365 µM] | -1.9% | 26.7µM* | 13.8%
O=C(NCc1cccnc1)c1ccc(Cl)c(S(=O)(=O)N2CCOCC2)c1 | 14.2% | 6.9% | -0.2% | 2.7% | ·
CC1CCc2c(sc(NC(=O)c3ccccc3C(=O)O)c2C#N)C1 (stereo not drawn) | -14.8% | -12.1% | -9.8% | -3.0% | ?
O=C(Nc1nc2n(n1)C(c1ccccc1)C=C(c1ccccc1)N2)c1ccco1 (stereo not drawn) | 56.2µM* | 2.4% | -21.8% | -10.5% | ?
CN1C(=O)C(C)(C)N(C(=O)c2cccc([N+](=O)[O-])c2)c2ccccc21 | 14.1% | -3.8% | -19.5% | -10.4% | ·
O=C(Nc1ccccc1N1CCCC1)c1cc(S(=O)(=O)N2CCOCC2)ccc1Cl | · | · | · | 4.5% | ·
O=C(NCc1ccccn1)c1cc(-c2ccc(Cl)cc2)nc2ccccc12 | -0.9% | -11.4% | 2.6% | -3.6% | -16.1%
COc1ccccc1-c1cnc(C(O)c2cc(C)c(OC)c(C)c2)[nH]1 (stereo not drawn) | · | · | · | -0.2% | ·
COc1ccc(NC(=O)c2c[nH]n3c(=O)cc(C4CCN(C(=O)OC(C)(C)C)CC4)nc23)cc1Cl | 15.6% | -15.7% | 16.7% | 23.8µM* | ?
CC(C)=NOc1nc(N(C)C)nc(N2CCOCC2)n1 | -2.6% | -4.7% | 1.7% | 29.9µM* | ·
O=C(c1ccco1)N1CCN(c2c(-c3ccccc3)c3cc(Cl)ccc3[nH]c2=O)CC1 | -19.3% | ? | 2µM* | -15.2% | 15.0%
COc1ccc(/C=N/NC(=S)NCCc2ccccc2)cc1 | 0.9% | 7.94µM* | 3.55µM* | -9.3% | ·
Cc1ccc(NC(=O)CNCCCN2CCOCC2)cc1S(=O)(=O)N1CCCCC1 | 79.4µM* | 11.8% | -1.9% | -3.3% | ?
SMILES | Sfp inh | Gal4-VP16 FLuc | RORgamma inh | PLK1 PBD inh | ALDH1A1 block
CC(=O)Oc1ccc(C2(C)CC(C)(C)NC(=S)N2C)c(OC(C)=O)c1 (stereo not drawn) | 8.8% | ? | 12.6µM* | -0.1% | 0.7%
CC(=O)N/N=C(\C)c1ccc2c(c1)OCCO2 | 7.9% | 11.3% | -9.4% | 3.3% | -19.8%
O=C(CN1CCCCCCC1)N/N=C/c1ccc(F)c(F)c1 | -9.3% | -6.5% | 3.7% | -5.1% | -7.9%
COc1ccc(Cn2nnnc2CN2CCc3ccccc3C2)cc1 | 19.6% | -12.5% | 7.7% | -3.1% | 11.2µM*
CCc1nc2ccc(C(=O)NCCCN3CCCC3=O)cn2c1N(C)C(=O)c1cccc(OC)c1 | · | · | · | -3.9% | ·
CC(NC(=O)NNC(N)=S)(C(F)(F)F)C(F)(F)F | 44.7µM* | 20µM* | ? | -11.2% | ·
CC1=NN(c2ccc(N)cc2)C(=O)C1 | -19.2% | 2.0% | -4.7% | 26.7µM* | ?
COC(=O)c1ccc(NC(=S)NCCC2=CCCCC2)cc1 | 14.1% | 0.8% | -7.6% | -16.8% | ?
CCOc1ccc(NC(=O)NCC2CCN(c3ccc(OC)cc3)C2)cc1 (stereo not drawn) | -7.6% | -1.0% | 1.4% | 1.0% | ?
O=C(O)C(CCC(C(=O)O)c1ccccc1)c1ccccc1 (stereo not drawn) | · | · | · | -6.4% | ·
O=C(CCCCC(=O)NN=Cc1ccc2c(c1)CCC2)NN=Cc1ccc2c(c1)CCC2 | · | · | · | -7.7% | ·
O=C(CCl)N1c2ccccc2OCC1c1ccccc1 (stereo not drawn) | ? | -12.1% | 21.7% | ? | 0.3%
Cc1cc(C(C)(C)C)cc(S(=O)(=O)Nc2cccc(C(=O)O)c2)c1C | 10.8% | 8.8% | -4.1% | -5.0% | ?
COC(=O)[C@H](CC(C)C)NC(=O)c1cc2c(cn1)[nH]c1ccccc12 | 44.7µM* | -3.5% | -0.2% | 3.77µM* | ·
N=C(N1CCCc2ccccc21)N1CCCc2ccccc21 | · | · | · | 2.2% | ·
CCNc1ncc2nc(CCc3ccccc3)c(=O)n(Cc3cccc(OC)c3)c2n1 | 0.4% | -23.0% | -37.4% | · | ?
Cc1noc(C)c1-c1ccc(C(=O)NCCC(F)(F)F)c2occc12 | · | · | · | 1.3% | ·
C=CCN1C(=O)C(O)(CC(=O)c2ccco2)c2cc(Br)ccc21 (stereo not drawn) | 13.0% | 4.9% | 8.7% | 0.5% | 7.94µM*
Brc1ccc(-c2csc(NNC3=NCCCCC3)n2)cc1 | 50.1µM* | 14.1µM* | 7.08µM* | ? | 11.2µM*
C=CCn1c(NS(=O)(=O)c2ccccc2)c(S(=O)(=O)c2ccc(C)cc2)c2nc3ccccc3nc21 | 39.8µM* | 25.1µM* | 15.8µM* | ? | 6.6%
N=C1S/C(=C\c2ccco2)C(=O)N1c1nccs1 | ? | 0.224µM* | 0.0178µM* | -10.1% | 10µM*
O=C1N=C(N2CCOCC2)S/C1=C1\C(=O)N(Cc2ccccc2)c2ccc(Br)cc21 | -2.4% | 10.4% | 17.7% | · | ?
S=c1[nH]nc(Cc2ccc(Cl)cc2)o1 | -19.2% | 0.4% | ? | 33.6µM* | ·
